Laboratory results taken from PubChem BioAssay (Tox21).
Results filed as inconclusive are left out. The source made the active and inactive calls. The call rests on the fitted dose curve; in most records, active means well fitted curve in the direction sought with a large enough effect in the repeat runs; inconclusive means weak or mixed curves; inactive means no such curve, though single readings can be large; an effect the other way counts as inactive or inconclusive.

Experiments:
[1] = qHTS RealTime-Glo MT Cell Viability Assay in HepG2 cells - 24 hour (AID 1224867); further: nearly all actives have a fitted effect of over 50% in size
How it was run: (§1)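 HepG2 cells were seeded at 600 cells/well together with NanoLuc luciferase and a cell-permeant prosubstrate, preincubated 5 h at 37 C/5% CO2, then pin-dosed with compounds in DMSO. Nonlytic luminescence from viable cells was read at each time point.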

[2] = qHTS RealTime-Glo MT Cell Viability Assay in HEK293 cells - 32 hour (AID 1224868); further: top concentration of the series differs between compounds; nearly all actives have a fitted effect of over 50% in size
How it was run: (§2)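 HEK293 cells were seeded at 600 cells/well together with NanoLuc luciferase and cell-permeant prosubstrate, preincubated 5 h at 37 C/5% CO2, then given compound in DMSO by pintool. Luminescence from viable-cell prosubstrate reduction was read repeatedly over 40 h.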

[3] = A CellTox Green Cytotoxicity Assay to monitor cytotoxicity in HEK293 cells - 0 hour (AID 1224869); further: nearly all actives have a fitted effect of over 50% in size
How it was run: (§3)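 Cells (HEK293, 600/well) and dye reagent are dispensed together. After 5 h at 37 C, 23 nL compound is pinned in. Plates stay at 37 C for 40 h with fluorescence read at 0h, 8h, 16h, 24h, 32h and 40h.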

[4] = qHTS RealTime-Glo MT Cell Viability Assay in HepG2 cells - 40 hour (AID 1224870); further: nearly all actives have a fitted effect of over 50% in size
How it was run: (§4)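 HepG2 cells mixed with RealTime-Glo MT reagents (NanoLuc plus cell-permeant prosubstrate) were seeded at 600 cells/well, incubated 5 h at 37 C/5% CO2, then pinned with compounds in DMSO; nonlytic luminescence tracked viability during 40 h treatment.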

[5] = A CellTox Green Cytotoxicity Assay to monitor cytotoxicity in HEK293 cells - 40 hour (AID 1224871); further: nearly all actives have a fitted effect of over 45% in size
How it was run: as §3

[6] = qHTS RealTime-Glo MT Cell Viability Assay in HEK293 cells - 16 hour (AID 1224872)
How it was run: as §2

[7] = qHTS RealTime-Glo MT Cell Viability Assay in HepG2 cells - 8 hour (AID 1224873); further: nearly all actives have a fitted effect of over 55% in size
How it was run: as §4

[8] = qHTS RealTime-Glo MT Cell Viability Assay in HEK293 cells - 40 hour (AID 1224874); settings: RealTime-Glo luminescence; max response: hits give low values; further: nearly all actives have a fitted effect of over 50% in size
How it was run: (§5)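 Real-time viability in HEK293: signal arises when living cells convert a prosubstrate for NanoLuc in the medium, so luminescence tracks viable cell number. Compound (23 nL, DMSO) added 5 h post-seeding; kinetic reads at 0–40 h, 37 C.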

[9] = A CellTox Green Cytotoxicity Assay to monitor cytotoxicity in HEK293 cells - 24 hour (AID 1224875); further: series mostly up to about 77 µM; nearly all actives have a fitted effect of over 45% in size
How it was run: as §3

[10] = A CellTox Green Cytotoxicity Assay to monitor cytotoxicity in HepG2 cells - 16 hour (AID 1224876); further: nearly all actives have a fitted effect of over 45% in size
How it was run: (§6)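 Cells and non-lytic dye reagent are dispensed together (600 HepG2 cells/well) and incubated 5 h before DMSO compound transfer. Kinetic fluorescence is then recorded in the same wells during 40 h at 37 C.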

[11] = qHTS RealTime-Glo MT Cell Viability Assay in HepG2 cells - 32 hour (AID 1224877); further: nearly all actives have a fitted effect of over 55% in size
How it was run: as §1

[12] = A CellTox Green Cytotoxicity Assay to monitor cytotoxicity in HepG2 cells - 24 hour (AID 1224878); further: nearly all actives have a fitted effect of over 45% in size
How it was run: as §6

[13] = A CellTox Green Cytotoxicity Assay to monitor cytotoxicity in HepG2 cells - 40 hour (AID 1224879); further: nearly all actives have a fitted effect of over 40% in size
How it was run: as §6

[14] = qHTS RealTime-Glo MT Cell Viability Assay in HEK293 cells - 0 hour (AID 1224880)
How it was run: as §5

[15] = A CellTox Green Cytotoxicity Assay to monitor cytotoxicity in HepG2 cells - 0 hour (AID 1224882); further: nearly all actives have a fitted effect of over 35% in size
How it was run: as §6

[16] = A CellTox Green Cytotoxicity Assay to monitor cytotoxicity in HepG2 cells - 32 hour (AID 1224883); further: nearly all actives have a fitted effect of over 50% in size
How it was run: as §6

[17] = A CellTox Green Cytotoxicity Assay to monitor cytotoxicity in HEK293 cells - 8 hour (AID 1224884); further: nearly all actives have a fitted effect of over 35% in size
How it was run: as §3

[18] = qHTS RealTime-Glo MT Cell Viability Assay in HepG2 cells - 16 hour (AID 1224885); further: nearly all actives have a fitted effect of over 50% in size
How it was run: as §1

[19] = qHTS RealTime-Glo MT Cell Viability Assay in HEK293 cells - 24 hour (AID 1224886)
How it was run: as §2

[20] = A CellTox Green Cytotoxicity Assay to monitor cytotoxicity in HEK293 cells - 32 hour (AID 1224881); further: nearly all actives have a fitted effect of over 40% in size
How it was run: as §3
On the % scale 0 is the no-effect control and ±100 the full control effect.

O=C(O)c1ccc(OCCN2CCCCC2)cc1
inactive: outcome [1] | Potency [2] | Potency [3] | outcome [4] | Potency [5] | Potency [6] | outcome [7] | max response [8] 5.16% | Potency [9] | Potency [10] | outcome [11] | Potency [12] | Potency [13] | outcome [14] | Potency [15] | Potency [16] | Potency [17] | outcome [18] | Potency [19]

COCCOCCOCCOC
inactive: outcome [1] | Potency [2] | Potency [3] | outcome [4] | Potency [5] | Potency [6] | outcome [7] | max response [8] 2.64% | Potency [9] | Potency [10] | outcome [11] | Potency [12] | Potency [13] | outcome [14] | Potency [20] | Potency [15] | Potency [16] | outcome [18] | Potency [19]

CCOC(=O)CCc1ccccc1
inactive: outcome [1] | Potency [2] | Potency [3] | outcome [4] | Potency [5] | Potency [6] | outcome [7] | max response [8] 3.62% | Potency [9] | Potency [10] | outcome [11] | Potency [12] | Potency [13] | outcome [14] | Potency [20] | Potency [15] | Potency [16] | Potency [17] | outcome [18] | Potency [19]

Nc1cc(C(=O)O)ccc1Cl
inactive: outcome [1] | Potency [2] | Potency [3] | outcome [4] | Potency [5] | Potency [6] | outcome [7] | max response [8] 6.48% | Potency [9] | Potency [10] | outcome [11] | Potency [12] | Potency [13] | outcome [14] | Potency [20] | Potency [15] | Potency [16] | Potency [17] | outcome [18] | Potency [19]

CCCCCCCCCCCCC1CO1 (centres undefined)
inactive: outcome [1] | Potency [2] | Potency [3] | outcome [4] | Potency [5] | Potency [6] | outcome [7] | max response [8] -5.34% | Potency [9] | Potency [10] | outcome [11] | Potency [12] | Potency [13] | Potency [20] | Potency [15] | Potency [16] | Potency [17] | outcome [18] | Potency [19]

Cc1ccc(S(=O)(=O)NC(=O)NC2CCCCCCC2)cc1
inactive: outcome [1] | Potency [2] | Potency [3] | outcome [4] | Potency [5] | Potency [6] | outcome [7] | max response [8] 0.902% | Potency [9] | Potency [10] | outcome [11] | Potency [12] | Potency [13] | Potency [15] | Potency [16] | Potency [17] | outcome [18] | Potency [19]

CCC(C)(CCC(C)C)C(=O)[O-].CCC(C)(CCC(C)C)C(=O)[O-].[Zn+2] (centres undefined)
inactive: outcome [1] | Potency [2] | Potency [3] | outcome [4] | Potency [5] | Potency [6] | outcome [7] | max response [8] 0.868% | Potency [9] | Potency [10] | outcome [11] | Potency [12] | Potency [13] | Potency [20] | Potency [15] | Potency [16] | Potency [17] | outcome [18] | Potency [19]

CCS(=O)(=O)CCn1c([N+](=O)[O-])cnc1C
inactive: outcome [1] | Potency [2] | Potency [3] | outcome [4] | Potency [5] | Potency [6] | outcome [7] | max response [8] -0.732% | Potency [9] | Potency [10] | outcome [11] | Potency [12] | Potency [13] | Potency [20] | Potency [15] | Potency [16] | Potency [17] | outcome [18] | Potency [19]

NS(=O)(=O)c1ccccc1OC(F)(F)F
inactive: outcome [1] | Potency [2] | Potency [3] | outcome [4] | Potency [5] | Potency [6] | outcome [7] | max response [8] 6.21% | Potency [9] | Potency [10] | outcome [11] | Potency [12] | Potency [13] | Potency [20] | Potency [15] | Potency [16] | Potency [17] | outcome [18] | Potency [19]

C1=CCC(c2ccccc2)CC1 (centres undefined)
inactive: outcome [1] | Potency [2] | Potency [3] | outcome [4] | Potency [5] | Potency [6] | outcome [7] | max response [8] 4.33% | Potency [9] | Potency [10] | outcome [11] | Potency [12] | Potency [13] | outcome [14] | Potency [15] | Potency [16] | outcome [18] | Potency [19]

CC(=O)OCC(=O)[C@@]1(O)[C@H](OC(C)=O)C[C@H]2[C@@H]3CCC4=CC(=O)C=C[C@]4(C)[C@@]3(F)[C@@H](O)C[C@@]21C
inactive: outcome [1] | Potency [2] | Potency [3] | outcome [4] | Potency [5] | Potency [6] | outcome [7] | max response [8] 3.94% | Potency [9] | Potency [10] | outcome [11] | Potency [12] | Potency [13] | Potency [15] | Potency [16] | Potency [17] | outcome [18] | Potency [19]

O=C(O)C(=O)Nc1cccc(-c2nn[nH]n2)c1
inactive: outcome [1] | Potency [2] | Potency [3] | outcome [4] | Potency [5] | Potency [6] | outcome [7] | max response [8] 0.908% | Potency [9] | Potency [10] | outcome [11] | Potency [12] | Potency [13] | outcome [14] | Potency [15] | Potency [16] | outcome [18] | Potency [19]

C=CC(C)(O)CC/C=C(\C)CC (centres undefined)
inactive: outcome [1] | Potency [2] | Potency [3] | outcome [4] | Potency [5] | Potency [6] | outcome [7] | max response [8] 5.46% | Potency [9] | Potency [10] | outcome [11] | Potency [12] | Potency [13] | outcome [14] | Potency [15] | Potency [16] | Potency [17] | outcome [18] | Potency [19]

CCC(C)(C)C1CCC(=O)CC1
inactive: outcome [1] | Potency [2] | Potency [3] | outcome [4] | Potency [5] | Potency [6] | outcome [7] | max response [8] 7.65% | Potency [9] | Potency [10] | outcome [11] | Potency [12] | Potency [13] | Potency [20] | Potency [15] | Potency [16] | Potency [17] | outcome [18] | Potency [19]
